What all share (assay): DAPPL (digital affinity profiling via proximity ligation, sequencing); 10 mM Tris-HCl pH 7.5, 50 mM NaCl, 1 mM DTT, 4% glycerol, room temperature, 30 min; GST-TFs on glutathione beads, 16-mer random dsDNA library, 0.1% formaldehyde crosslink after washing; high values mean tight binding
One assay concerns the target T1, FLI1 (Homo sapiens, UniProt Q01543 1-452).
T1 sequence: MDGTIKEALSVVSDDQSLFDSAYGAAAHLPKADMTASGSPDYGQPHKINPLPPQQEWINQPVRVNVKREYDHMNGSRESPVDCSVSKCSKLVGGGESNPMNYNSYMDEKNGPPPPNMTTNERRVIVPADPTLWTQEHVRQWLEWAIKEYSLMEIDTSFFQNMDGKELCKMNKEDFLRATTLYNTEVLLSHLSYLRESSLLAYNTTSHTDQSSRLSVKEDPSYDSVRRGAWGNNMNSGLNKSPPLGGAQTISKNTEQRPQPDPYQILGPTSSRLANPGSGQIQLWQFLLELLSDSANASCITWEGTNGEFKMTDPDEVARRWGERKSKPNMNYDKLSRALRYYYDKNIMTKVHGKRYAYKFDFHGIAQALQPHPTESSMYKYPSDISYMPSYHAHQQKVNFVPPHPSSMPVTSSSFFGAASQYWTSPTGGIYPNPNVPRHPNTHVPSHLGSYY
Particulars: protein: recombinant; tags: N-terminal GST; dsDNA, one strand shown. Summed up: (§1)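 Binding signal is given per hexamer as its read frequency for a factor divided by its frequency in the tag-only sample. GST-fused human transcription factors were expressed in yeast, captured on glutathione beads, barcoded with DNA and pooled with that sample, then incubated with 200 nmole of a 16-mer random double-stranded DNA library in Tris/NaCl/DTT/glycerol buffer for 30 min at room temperature. The pools were then washed, crosslinked, proximity-ligated, amplified by PCR and sequenced on an Illumina NextSeq500.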

The next assay has as its target T2, ELK1 (Homo sapiens, UniProt P19419 1-428).
T2 sequence: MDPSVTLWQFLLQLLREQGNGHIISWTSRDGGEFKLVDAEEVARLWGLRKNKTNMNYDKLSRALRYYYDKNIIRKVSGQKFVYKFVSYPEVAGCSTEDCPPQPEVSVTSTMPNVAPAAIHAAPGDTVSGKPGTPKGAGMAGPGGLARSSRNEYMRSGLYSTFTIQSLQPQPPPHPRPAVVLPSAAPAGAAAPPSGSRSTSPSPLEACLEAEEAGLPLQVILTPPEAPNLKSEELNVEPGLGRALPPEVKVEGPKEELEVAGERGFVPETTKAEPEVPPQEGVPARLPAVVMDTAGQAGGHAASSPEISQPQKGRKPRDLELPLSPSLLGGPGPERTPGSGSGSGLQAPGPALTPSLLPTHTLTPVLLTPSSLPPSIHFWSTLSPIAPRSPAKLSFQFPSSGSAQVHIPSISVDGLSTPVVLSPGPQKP
Particulars: protein: recombinant; tags: N-terminal GST; dsDNA, one strand shown. The gist of the method:
as §1

Another assay concerns the target T3, GABPA (Homo sapiens, UniProt Q06546 1-454).
T3 sequence: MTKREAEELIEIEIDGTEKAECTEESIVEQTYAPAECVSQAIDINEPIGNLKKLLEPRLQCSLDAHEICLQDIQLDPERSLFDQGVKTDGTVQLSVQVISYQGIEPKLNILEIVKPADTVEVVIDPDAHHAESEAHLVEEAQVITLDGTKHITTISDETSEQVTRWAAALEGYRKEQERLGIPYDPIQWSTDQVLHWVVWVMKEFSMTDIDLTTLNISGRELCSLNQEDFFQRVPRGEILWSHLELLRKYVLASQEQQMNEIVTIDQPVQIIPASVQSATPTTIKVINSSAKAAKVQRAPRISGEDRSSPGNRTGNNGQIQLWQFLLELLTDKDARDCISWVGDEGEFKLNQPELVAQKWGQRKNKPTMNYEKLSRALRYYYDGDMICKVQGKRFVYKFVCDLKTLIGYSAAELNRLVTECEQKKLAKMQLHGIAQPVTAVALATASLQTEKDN
Particulars: protein: recombinant; tags: N-terminal GST; dsDNA, one strand shown. Summed up: as §1

The next assay concerns the target T4, ERG (Homo sapiens, UniProt P11308 1-479).
T4 sequence: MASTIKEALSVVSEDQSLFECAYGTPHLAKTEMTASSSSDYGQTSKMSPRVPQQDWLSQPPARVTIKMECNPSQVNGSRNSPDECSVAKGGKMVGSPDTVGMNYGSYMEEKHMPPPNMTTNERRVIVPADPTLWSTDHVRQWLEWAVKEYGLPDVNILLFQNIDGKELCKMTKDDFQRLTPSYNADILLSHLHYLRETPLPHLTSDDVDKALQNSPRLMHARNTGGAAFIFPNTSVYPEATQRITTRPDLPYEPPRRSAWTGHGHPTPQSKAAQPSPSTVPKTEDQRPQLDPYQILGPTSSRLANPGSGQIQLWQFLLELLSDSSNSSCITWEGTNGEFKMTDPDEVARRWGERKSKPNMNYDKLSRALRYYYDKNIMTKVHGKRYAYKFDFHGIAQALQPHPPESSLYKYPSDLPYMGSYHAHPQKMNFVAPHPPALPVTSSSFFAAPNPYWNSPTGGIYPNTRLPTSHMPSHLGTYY
Particulars: protein: recombinant; tags: N-terminal GST; dsDNA, one strand shown. Summed up:
as §1

For another assay, the target named is ELF1 (Homo sapiens, UniProt P32519 1-619). Particulars: protein: recombinant; tags: N-terminal GST; dsDNA, one strand shown. Summed up:
as §1

In a further assay the target is T5, EHF (Homo sapiens, UniProt Q9NZC4 1-300).
T5 sequence: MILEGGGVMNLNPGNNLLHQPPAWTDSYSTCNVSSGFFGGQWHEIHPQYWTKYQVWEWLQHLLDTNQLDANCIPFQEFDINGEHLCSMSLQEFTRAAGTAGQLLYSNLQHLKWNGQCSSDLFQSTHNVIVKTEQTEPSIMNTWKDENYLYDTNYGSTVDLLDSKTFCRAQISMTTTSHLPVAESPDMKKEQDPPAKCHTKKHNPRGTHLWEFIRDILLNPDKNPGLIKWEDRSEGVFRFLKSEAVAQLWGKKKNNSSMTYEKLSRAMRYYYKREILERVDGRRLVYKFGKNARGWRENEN
Particulars: protein: recombinant; tags: N-terminal GST; dsDNA, one strand shown. The gist of the method:
as §1

Another assay addresses SPI1 (Homo sapiens, UniProt P17947 1-270). Particulars: protein: recombinant; tags: N-terminal GST; dsDNA, one strand shown. Summed up: as §1
For a further assay, the target named is SPIB (Homo sapiens, UniProt Q01892 1-262). Particulars: protein: recombinant; tags: N-terminal GST; dsDNA, one strand shown. Summed up:
as §1

The next assay deals with T6, FEV (Homo sapiens, UniProt Q99581 1-238).
T6 sequence: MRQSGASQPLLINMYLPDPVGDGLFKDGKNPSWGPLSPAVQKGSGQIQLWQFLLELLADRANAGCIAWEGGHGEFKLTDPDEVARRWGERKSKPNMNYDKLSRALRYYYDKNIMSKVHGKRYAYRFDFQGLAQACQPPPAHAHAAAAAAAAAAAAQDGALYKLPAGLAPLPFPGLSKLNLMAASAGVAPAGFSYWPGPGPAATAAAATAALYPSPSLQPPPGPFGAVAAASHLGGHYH
Particulars: protein: recombinant; tags: N-terminal GST; dsDNA, one strand shown. The gist of the method:
as §1

The next assay addresses ETV5 (Homo sapiens, UniProt P41161 1-510). Particulars: protein: recombinant; tags: N-terminal GST; dsDNA, one strand shown. Summed up: as §1
The next assay addresses HSF1 (Homo sapiens, UniProt Q00613 1-529). Particulars: protein: recombinant; tags: N-terminal GST; chain copies: 3; dsDNA, one strand shown. Summed up:
as §1

In the next assay the target is T7, SPIC (Homo sapiens, UniProt Q8N5J4 1-248).
T7 sequence: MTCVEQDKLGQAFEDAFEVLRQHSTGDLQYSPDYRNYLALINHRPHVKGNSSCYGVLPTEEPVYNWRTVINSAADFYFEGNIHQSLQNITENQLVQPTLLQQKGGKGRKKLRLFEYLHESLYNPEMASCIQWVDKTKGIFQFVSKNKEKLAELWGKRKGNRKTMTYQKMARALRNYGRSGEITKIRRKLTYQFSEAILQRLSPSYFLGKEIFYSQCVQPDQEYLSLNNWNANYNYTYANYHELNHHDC
Particulars: protein: recombinant; tags: N-terminal GST; dsDNA, one strand shown. Summed up: as §1

In the next assay the target is ELF4 (Homo sapiens, UniProt Q99607 1-663). Particulars: protein: recombinant; tags: N-terminal GST; dsDNA, one strand shown. Summed up:
as §1

A further assay addresses T8, ELK4 (Homo sapiens, UniProt P28324-2 1-405).
T8 sequence: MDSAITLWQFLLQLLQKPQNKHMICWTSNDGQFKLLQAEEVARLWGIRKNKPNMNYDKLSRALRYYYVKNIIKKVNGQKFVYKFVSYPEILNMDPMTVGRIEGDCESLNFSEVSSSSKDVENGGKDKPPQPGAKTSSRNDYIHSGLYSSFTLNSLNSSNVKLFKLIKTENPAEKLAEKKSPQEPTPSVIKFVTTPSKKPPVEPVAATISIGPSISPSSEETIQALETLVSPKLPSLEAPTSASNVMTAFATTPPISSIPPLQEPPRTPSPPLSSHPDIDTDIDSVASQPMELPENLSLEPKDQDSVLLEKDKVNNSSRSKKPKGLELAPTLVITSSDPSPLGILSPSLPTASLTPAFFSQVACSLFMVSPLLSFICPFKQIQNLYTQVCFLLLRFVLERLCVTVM
Particulars: protein: recombinant; tags: N-terminal GST; dsDNA, one strand shown. The gist of the method:
as §1

For another assay, the target named is T9, ETV2 (Homo sapiens, UniProt O00321 1-342).
T9 sequence: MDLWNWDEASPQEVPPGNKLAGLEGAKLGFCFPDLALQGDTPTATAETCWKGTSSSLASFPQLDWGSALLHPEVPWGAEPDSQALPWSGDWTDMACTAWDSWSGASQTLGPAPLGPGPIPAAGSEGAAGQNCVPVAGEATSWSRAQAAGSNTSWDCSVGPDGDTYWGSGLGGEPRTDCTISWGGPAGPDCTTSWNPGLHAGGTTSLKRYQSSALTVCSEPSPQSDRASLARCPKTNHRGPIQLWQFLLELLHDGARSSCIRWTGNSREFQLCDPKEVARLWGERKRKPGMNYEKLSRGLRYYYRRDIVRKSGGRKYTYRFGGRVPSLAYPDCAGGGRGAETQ
Particulars: protein: recombinant; tags: N-terminal GST; dsDNA, one strand shown. The gist of the method:
as §1

For another assay, the target named is T10, ELF3 (Homo sapiens, UniProt P78545 1-371).
T10 sequence: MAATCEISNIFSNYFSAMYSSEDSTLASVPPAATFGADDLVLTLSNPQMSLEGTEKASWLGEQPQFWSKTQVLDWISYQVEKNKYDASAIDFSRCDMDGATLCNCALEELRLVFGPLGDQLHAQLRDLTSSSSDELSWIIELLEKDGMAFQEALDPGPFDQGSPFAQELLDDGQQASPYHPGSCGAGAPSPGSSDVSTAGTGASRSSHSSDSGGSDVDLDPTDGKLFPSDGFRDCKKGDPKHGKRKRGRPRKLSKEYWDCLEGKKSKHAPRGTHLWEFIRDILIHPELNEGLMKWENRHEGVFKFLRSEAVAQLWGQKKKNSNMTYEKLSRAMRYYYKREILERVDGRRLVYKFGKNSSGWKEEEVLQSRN
Particulars: protein: recombinant; tags: N-terminal GST; dsDNA, one strand shown. The gist of the method:
as §1

The target in another assay is CRX (Homo sapiens, UniProt O43186 1-299). Particulars: protein: recombinant; tags: N-terminal GST; dsDNA, one strand shown. Summed up: as §1
The next assay has as its target ETV1 (Homo sapiens, UniProt P50549 1-477). Particulars: protein: recombinant; tags: N-terminal GST; dsDNA, one strand shown. Summed up: as §1

Chain of ETV1 (P50549 whole entry): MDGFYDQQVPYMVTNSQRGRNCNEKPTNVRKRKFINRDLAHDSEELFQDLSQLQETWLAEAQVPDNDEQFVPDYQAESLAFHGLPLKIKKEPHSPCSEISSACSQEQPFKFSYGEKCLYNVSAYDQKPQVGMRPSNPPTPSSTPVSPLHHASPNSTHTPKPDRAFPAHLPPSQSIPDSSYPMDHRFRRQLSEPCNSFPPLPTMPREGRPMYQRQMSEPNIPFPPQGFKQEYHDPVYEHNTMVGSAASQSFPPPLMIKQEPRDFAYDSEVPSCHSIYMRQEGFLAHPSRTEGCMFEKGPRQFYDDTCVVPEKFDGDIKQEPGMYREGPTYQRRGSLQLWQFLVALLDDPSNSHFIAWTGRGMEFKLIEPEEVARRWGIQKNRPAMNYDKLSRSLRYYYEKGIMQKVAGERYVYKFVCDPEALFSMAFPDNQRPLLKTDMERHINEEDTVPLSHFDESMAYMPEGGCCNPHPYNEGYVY
Chain of ETV5 (P41161 whole entry): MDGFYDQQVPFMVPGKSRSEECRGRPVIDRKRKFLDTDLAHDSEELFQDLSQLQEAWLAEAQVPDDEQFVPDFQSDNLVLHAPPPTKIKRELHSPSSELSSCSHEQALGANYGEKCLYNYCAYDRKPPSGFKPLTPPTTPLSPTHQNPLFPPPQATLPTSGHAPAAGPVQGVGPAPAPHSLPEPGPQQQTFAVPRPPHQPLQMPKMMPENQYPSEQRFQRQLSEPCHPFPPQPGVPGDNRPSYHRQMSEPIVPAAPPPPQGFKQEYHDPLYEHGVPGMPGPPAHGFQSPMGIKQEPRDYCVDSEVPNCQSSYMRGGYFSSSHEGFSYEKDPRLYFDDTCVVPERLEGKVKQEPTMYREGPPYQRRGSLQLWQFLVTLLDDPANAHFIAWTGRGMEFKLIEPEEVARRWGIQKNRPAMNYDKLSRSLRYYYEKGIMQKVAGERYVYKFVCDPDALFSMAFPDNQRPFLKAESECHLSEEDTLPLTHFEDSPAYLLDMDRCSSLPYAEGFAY
Chain of SPIB (Q01892 whole entry): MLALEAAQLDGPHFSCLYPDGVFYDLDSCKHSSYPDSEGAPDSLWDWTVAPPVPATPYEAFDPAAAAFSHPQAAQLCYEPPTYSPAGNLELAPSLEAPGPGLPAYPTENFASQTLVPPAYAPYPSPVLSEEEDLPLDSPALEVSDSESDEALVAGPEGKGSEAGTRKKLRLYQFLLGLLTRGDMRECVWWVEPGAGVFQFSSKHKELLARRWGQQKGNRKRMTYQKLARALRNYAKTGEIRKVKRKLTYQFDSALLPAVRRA
Chain of HSF1 (Q00613 whole entry): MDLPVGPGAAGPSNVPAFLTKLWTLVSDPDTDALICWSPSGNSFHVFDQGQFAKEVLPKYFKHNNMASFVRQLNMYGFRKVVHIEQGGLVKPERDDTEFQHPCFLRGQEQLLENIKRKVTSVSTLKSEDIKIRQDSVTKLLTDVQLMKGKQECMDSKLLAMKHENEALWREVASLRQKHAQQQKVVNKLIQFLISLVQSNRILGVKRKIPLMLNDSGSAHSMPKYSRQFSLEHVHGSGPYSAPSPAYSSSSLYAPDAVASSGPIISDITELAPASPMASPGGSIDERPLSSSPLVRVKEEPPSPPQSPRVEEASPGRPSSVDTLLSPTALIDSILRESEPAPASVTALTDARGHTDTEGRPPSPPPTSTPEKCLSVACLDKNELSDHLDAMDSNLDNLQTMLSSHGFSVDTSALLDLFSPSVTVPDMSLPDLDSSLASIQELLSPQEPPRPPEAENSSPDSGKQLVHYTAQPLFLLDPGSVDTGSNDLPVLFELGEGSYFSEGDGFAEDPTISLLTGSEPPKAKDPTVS
Chain of ELF1 (P32519 whole entry): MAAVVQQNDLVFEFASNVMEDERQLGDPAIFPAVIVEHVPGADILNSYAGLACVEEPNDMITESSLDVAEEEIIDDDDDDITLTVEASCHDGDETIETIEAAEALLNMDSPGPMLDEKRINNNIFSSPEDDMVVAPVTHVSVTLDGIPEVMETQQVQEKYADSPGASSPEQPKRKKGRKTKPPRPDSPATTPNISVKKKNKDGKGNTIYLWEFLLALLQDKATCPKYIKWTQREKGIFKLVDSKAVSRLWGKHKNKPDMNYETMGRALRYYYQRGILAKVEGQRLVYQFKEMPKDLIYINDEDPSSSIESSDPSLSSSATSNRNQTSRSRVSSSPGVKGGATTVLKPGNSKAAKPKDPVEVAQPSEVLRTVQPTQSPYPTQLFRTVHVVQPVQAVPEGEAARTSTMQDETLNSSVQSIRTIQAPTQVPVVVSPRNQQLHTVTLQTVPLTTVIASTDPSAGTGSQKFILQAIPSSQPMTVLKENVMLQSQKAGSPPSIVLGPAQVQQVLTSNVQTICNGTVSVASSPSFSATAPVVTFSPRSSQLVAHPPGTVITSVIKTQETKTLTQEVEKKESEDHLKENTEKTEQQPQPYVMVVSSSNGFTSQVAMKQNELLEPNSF
Chain of ELF4 (Q99607 whole entry): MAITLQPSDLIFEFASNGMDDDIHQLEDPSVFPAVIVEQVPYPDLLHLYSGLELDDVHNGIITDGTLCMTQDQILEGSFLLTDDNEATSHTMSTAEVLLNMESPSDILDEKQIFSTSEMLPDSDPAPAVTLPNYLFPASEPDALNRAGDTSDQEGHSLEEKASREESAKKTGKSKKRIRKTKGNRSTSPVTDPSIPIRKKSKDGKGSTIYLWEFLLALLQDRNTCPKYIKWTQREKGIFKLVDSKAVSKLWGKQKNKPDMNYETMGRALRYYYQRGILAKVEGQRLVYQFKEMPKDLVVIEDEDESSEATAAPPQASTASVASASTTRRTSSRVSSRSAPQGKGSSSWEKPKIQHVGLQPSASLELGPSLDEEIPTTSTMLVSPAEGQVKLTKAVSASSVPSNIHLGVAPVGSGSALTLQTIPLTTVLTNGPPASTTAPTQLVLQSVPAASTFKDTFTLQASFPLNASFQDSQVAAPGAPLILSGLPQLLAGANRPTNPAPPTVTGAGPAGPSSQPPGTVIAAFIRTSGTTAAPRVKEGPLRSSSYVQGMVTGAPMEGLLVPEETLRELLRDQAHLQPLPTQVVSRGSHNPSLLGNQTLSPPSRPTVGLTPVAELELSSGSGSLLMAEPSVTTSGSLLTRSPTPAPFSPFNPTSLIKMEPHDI
Chain of CRX (O43186 whole entry): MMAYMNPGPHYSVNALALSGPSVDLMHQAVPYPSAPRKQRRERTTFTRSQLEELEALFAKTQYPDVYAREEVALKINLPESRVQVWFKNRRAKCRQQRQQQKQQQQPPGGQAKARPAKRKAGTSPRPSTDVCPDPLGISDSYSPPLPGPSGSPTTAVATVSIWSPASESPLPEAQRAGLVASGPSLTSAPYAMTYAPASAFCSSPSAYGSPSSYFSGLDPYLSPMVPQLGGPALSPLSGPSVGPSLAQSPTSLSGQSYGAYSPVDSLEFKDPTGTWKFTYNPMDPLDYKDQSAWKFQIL

For ATTAAG, the binding signal with FLI1 was 1.04 fold enrichment (6-mer frequency, TF over GST control); in the assay with ELK1, 1.07 fold enrichment (6-mer frequency, TF over GST control); in the assay with GABPA, 1.09 fold enrichment (6-mer frequency, TF over GST control); in the assay with ERG, 1.01 fold enrichment (6-mer frequency, TF over GST control); with ELF1 it was 1.08 fold enrichment (6-mer frequency, TF over GST control); with EHF, 1.04 fold enrichment (6-mer frequency, TF over GST control). The binding signal is 1.03 fold enrichment (6-mer frequency, TF over GST control) with SPI1; 1.06 fold enrichment (6-mer frequency, TF over GST control) with SPIB; 1.02 fold enrichment (6-mer frequency, TF over GST control) with FEV; 1.01 fold enrichment (6-mer frequency, TF over GST control) with ETV5; 2 fold enrichment (6-mer frequency, TF over GST control) with HSF1; 1.04 fold enrichment (6-mer frequency, TF over GST control) with SPIC. Besides, the binding signal with ELF4 was 1.06 fold enrichment (6-mer frequency, TF over GST control); with ELK4, 1.04 fold enrichment (6-mer frequency, TF over GST control); in the assay with ETV2 it was 1.03 fold enrichment (6-mer frequency, TF over GST control); with ELF3, 1.14 fold enrichment (6-mer frequency, TF over GST control); with CRX, 3.35 fold enrichment (6-mer frequency, TF over GST control); with ETV1, 1.03 fold enrichment (6-mer frequency, TF over GST control).

For the origin of these results see paper PMC7862700, “An all-to-all approach to the identification of sequence-specific readers for epigenetic DNA modifications on cytosine”.
